Inconclusive results are not listed. The source made the active and inactive calls. Calls follow the shape of the dose curve; as a rule, active = well fitted cell-killing curve with a large enough effect; inconclusive = small, poorly fitted or top-dose-only effect, or effect the other way; inactive = flat fitted curve, though single readings scatter.
What was measured:
Assay in all cases: Primary qHTS to identify gynecologic anti-cancer compounds using libraries of approved drugs and bioactive compounds (AID 1345084); also: nearly all actives have a fitted effect of over 55% in size
[1] = system: C33A; conditions: Gynecologic cancer cell panel viability, ATPlite luminescence, 48 h; series mostly up to 57.5 µM
In short: (§1)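 Cells, 1,000 per well, plated 16 h, then exposed 48 h at 37 C to compounds. Viability by ATPlite luminescence after 15 min at room temperature.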

[2] = system: CAOV3; conditions: Gynecologic cancer cell panel viability, ATPlite luminescence, 48 h; series mostly up to 57.5 µM
In short: as §1

[3] = system: CASKI; conditions: Gynecologic cancer cell panel viability, ATPlite luminescence, 48 h; series mostly up to 57.5 µM
In short: as §1

[4] = system: Es-2; conditions: Gynecologic cancer cell panel viability, ATPlite luminescence, 48 h; series mostly up to 57.5 µM
In short: as §1

[5] = system: HeLa; conditions: Gynecologic cancer cell panel viability, ATPlite luminescence, 48 h; series mostly up to 57.5 µM
In short: as §1

[6] = system: Hek293T; conditions: Gynecologic cancer cell panel viability, ATPlite luminescence, 48 h, control line for the selectivity index; series mostly up to 57.5 µM
In short: as §1

[7] = system: JEG-3; conditions: Gynecologic cancer cell panel viability, ATPlite luminescence, 48 h; series mostly up to 57.5 µM
In short: as §1

[8] = system: OV90; conditions: Gynecologic cancer cell panel viability, ATPlite luminescence, 48 h; series mostly up to 57.5 µM
In short: as §1

[9] = system: PA-1; conditions: Gynecologic cancer cell panel viability, ATPlite luminescence, 48 h; series mostly up to 57.5 µM
In short: as §1

[10] = system: SKOV3; conditions: Gynecologic cancer cell panel viability, ATPlite luminescence, 48 h; series mostly up to 57.5 µM
In short: as §1

[11] = system: Tov-21-G; conditions: Gynecologic cancer cell panel viability, ATPlite luminescence, 48 h; series mostly up to 57.5 µM
In short: as §1

[12] = system: Tov112D; conditions: Gynecologic cancer cell panel viability, ATPlite luminescence, 48 h; series mostly up to 57.5 µM
In short: as §1
% is scaled to controls: 0 for no effect and ±100 for the full control effect.

CC(C)=CCCC1(C)C2CCC1(C)C(O)C2 (stereo not given)
inactive: Potency [1] | Potency [2] | Potency [3] | Potency [4] | Potency [5] | Potency [6] | Potency [7] | Potency [8] | Potency [9] | Potency [10] | Potency [11] | Potency [12]

C=C(COC(=O)C(O)C(O)CN)C12OC1C1(C)C(=CC2=O)C(O)C(O)CC1C (stereo not given)
inactive: Potency [1] | Potency [2] | Potency [3] | Potency [4] | Potency [5] | Potency [6] | Potency [7] | Potency [8] | Potency [9] | Potency [10] | Potency [11] | Potency [12]

Cc1cccc(N2CCN(C(=O)c3cc(S(=O)(=O)N(C)C)ccc3N3CCCC3)CC2)c1C
inactive: Potency [1] | Potency [2] | Potency [3] | Potency [4] | Potency [5] | Potency [6] | Potency [7] | Potency [8] | Potency [9] | Potency [10] | Potency [11] | Potency [12]

COC(=O)C(Cc1ccc(OCCn2c(=O)sc3cc(C(=O)c4ccccc4)ccc32)cc1)C(=O)OC
inactive: Potency [1] | Potency [2] | Potency [3] | Potency [4] | Potency [5] | Potency [6] | Potency [7] | Potency [8] | Potency [9] | Potency [10] | Potency [11] | Potency [12]

CN1CCN(C2=Nc3ccccc3Nc3ccc(Cl)cc32)CC1
inactive: Potency [1] | Potency [2] | Potency [3] | Potency [4] | Potency [5] | Potency [6] | Potency [7] | Potency [8] | Potency [9] | Potency [10] | Potency [11] | Potency [12]

Cc1nc2c(C(F)(F)F)cccc2nc1-c1ccc(-c2cccc(S(C)(=O)=O)c2)cc1
inactive: Potency [1] | Potency [2] | Potency [3] | Potency [4] | Potency [5] | Potency [6] | Potency [7] | Potency [8] | Potency [9] | Potency [10] | Potency [11] | Potency [12]

Cc1cc2sc(NC(=O)Cc3ccccc3)nc2cc1Cl
inactive: Potency [1] | Potency [2] | Potency [3] | Potency [4] | Potency [5] | Potency [6] | Potency [7] | Potency [8] | Potency [9] | Potency [10] | Potency [11] | Potency [12]

CCOC(=O)N1c2ccc(C(F)(F)F)cc2C(N(Cc2cc(C(F)(F)F)cc(C(F)(F)F)c2)C(=O)OC)CC1CC (stereo not given)
inactive: Potency [1] | Potency [2] | Potency [3] | Potency [4] | Potency [5] | Potency [6] | Potency [7] | Potency [8] | Potency [9] | Potency [10] | Potency [11] | Potency [12]

CCC(C)c1ccc(NC(=O)Cn2cnc3c2c(=O)n(C)c(=O)n3C)cc1 (stereo not given)
inactive: Potency [1] | Potency [2] | Potency [3] | Potency [4] | Potency [5] | Potency [6] | Potency [7] | Potency [8] | Potency [9] | Potency [10] | Potency [11] | Potency [12]

Cc1cccc(C#Cc2cc(F)cc(C#N)c2)n1
inactive: Potency [1] | Potency [2] | Potency [3] | Potency [4] | Potency [5] | Potency [6] | Potency [7] | Potency [8] | Potency [9] | Potency [10] | Potency [11] | Potency [12]

CC(=O)OC/C(=C/C(=O)O)CC[C@@H]1C(C=O)=CC[C@@H]2C(C)(C)CCC[C@@]12C
inactive: Potency [1] | Potency [2] | Potency [3] | Potency [4] | Potency [5] | Potency [6] | Potency [7] | Potency [8] | Potency [9] | Potency [10] | Potency [11] | Potency [12]

CC(=O)OC1C(OC(=O)c2ccccc2)C2C(C)(C)CCC(OC(C)=O)C2(C)C23CCC(C)(C2)C(=O)CC13 (stereo not given)
inactive: Potency [1] | Potency [2] | Potency [3] | Potency [4] | Potency [5] | Potency [6] | Potency [7] | Potency [8] | Potency [9] | Potency [10] | Potency [11] | Potency [12]

CC(=O)O[C@@H]1C[C@]2(C)[C@@]3(CCC4[C@@]5(C)CC[C@H](O[C@@H]6O[C@H](C(=O)O)[C@@H](O)[C@H](OC7OC(CO)C(O)C(O)[C@H]7O[C@@H]7O[C@@H](C)[C@H](O)[C@@H](O)[C@H]7O[C@@H]7OC[C@](O)(CO)[C@H]7O)[C@H]6OC6OC(CO)C(O)C(O)C6O)C(C)(C)C5CC[C@]42C)OC[C@@]12CCC(C)(C)CC23 (stereo not given in full)
inactive: activity change, negative = cytotoxicity [1] 2.65% [at 6.55 µM] | activity change, negative = cytotoxicity [2] 0.174% [at 6.55 µM] | activity change, negative = cytotoxicity [3] 16.9% [at 6.55 µM] | activity change, negative = cytotoxicity [4] -3.44% [at 6.55 µM] | activity change, negative = cytotoxicity [5] -0.755% [at 6.55 µM] | activity change, negative = cytotoxicity [6] -10.7% [at 6.55 µM] | activity change, negative = cytotoxicity [7] -4.85% [at 6.55 µM] | activity change, negative = cytotoxicity [8] -14.9% [at 6.55 µM] | activity change, negative = cytotoxicity [9] -13% [at 6.55 µM] | activity change, negative = cytotoxicity [10] 27.9% [at 6.55 µM] | activity change, negative = cytotoxicity [11] -2.25% [at 6.55 µM] | activity change, negative = cytotoxicity [12] -4.27% [at 6.55 µM]

CN(C)S(=O)(=O)c1ccc(NC(=S)N2CCC(C(O)(c3ccccc3)c3ccccc3)CC2)cc1
inactive: Potency [1] | Potency [2] | Potency [3] | Potency [4] | Potency [5] | Potency [6] | Potency [7] | Potency [8] | Potency [9] | Potency [10] | Potency [11] | Potency [12]

CC(=O)[C@H]1CC[C@H]2[C@@H]3CC=C4C[C@@H](OS(=O)(=O)O)CC[C@]4(C)[C@H]3CC[C@]12C
inactive: Potency [1] | Potency [2] | Potency [3] | Potency [4] | Potency [5] | Potency [6] | Potency [7] | Potency [8] | Potency [9] | Potency [10] | Potency [11] | Potency [12]

Source: PubChem BioAssay (NCATS)
